Screening results as filed in PubChem BioAssay.
FLuc counter = counter-screen for miR-21 project: firefly luciferase inhibitors or activators; purified FLuc, Km substrates, luminescence inhibition; Potency, µM (titrated, usually from 57.5 µM), for inactives: at the top dose activity change, negative = inhibition, most hits filed as inhibitors; actives 6.9% (n = 360,000); AID 588342;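 note: plate controls were vehicle for no effect and reference inhibitor for full effect; nearly all actives have a fitted effect of over 55% in size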
Target sequence (P08659 whole entry, looked up): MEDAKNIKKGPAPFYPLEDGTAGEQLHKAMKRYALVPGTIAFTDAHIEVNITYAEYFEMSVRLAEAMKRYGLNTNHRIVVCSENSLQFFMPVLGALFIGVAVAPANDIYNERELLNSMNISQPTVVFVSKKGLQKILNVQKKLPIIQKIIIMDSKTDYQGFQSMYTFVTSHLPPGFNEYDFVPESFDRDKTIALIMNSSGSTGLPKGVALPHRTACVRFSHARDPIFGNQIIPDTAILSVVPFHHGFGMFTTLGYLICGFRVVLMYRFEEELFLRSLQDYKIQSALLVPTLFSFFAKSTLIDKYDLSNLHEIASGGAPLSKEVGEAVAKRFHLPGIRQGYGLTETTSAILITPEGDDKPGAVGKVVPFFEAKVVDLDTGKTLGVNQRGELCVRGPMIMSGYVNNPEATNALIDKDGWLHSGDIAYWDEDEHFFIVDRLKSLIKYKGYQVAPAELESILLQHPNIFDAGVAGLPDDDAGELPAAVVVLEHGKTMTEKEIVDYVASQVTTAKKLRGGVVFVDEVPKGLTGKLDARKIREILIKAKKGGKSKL
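Biochemical qHTS of compounds, final roughly 60 µM downward over six points, against 10 nM purified firefly luciferase using Km concentrations of substrates (10 uM D-luciferin, 10 uM ATP) in Tris acetate pH 7.5 buffer; luminescence output.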
Rab9 prom act = Rab9 promoter activation. AID 485297. Potency, µM (series often up to 9.22 µM), without a hit: at the highest dose activation, negative = inhibition, hits mostly activators. actives 2.8% (n = 320,000). Huh7 Rab9 promoter-luciferase reporter, luminescence, 24 h; note: % of control where 0% means no effect; nearly all actives have a fitted effect of over 60% in size
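Using Huh7 cells stably transfected with Rab9 promoter–luciferase, compounds were incubated 24 h at 37 °C, 5% CO2; luciferase luminescence was read 10 min after reagent addition.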
ELG1 genotoxic = inducers of genotoxicity in HEK293T ELG1-luciferase cells | Potency, µM (series often up to 46 µM), without a hit: top-dose activity change, positive = activation, usual class: activators | actives 1.3% (n = 330,000) | HEK293T ELG1-luciferase reporter, luminescence, 16 h; note: % of control where 0% means no effect; nearly all actives have a fitted effect of over 60% in size
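HEK293T cells expressing luciferase-tagged ELG1 were exposed to compound or DMSO vehicle for 16 hr at 37 °C and 5% CO2. Luciferase activity was then measured with ONE-Glo after 30 min at room temperature.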
SMN2 splice enh = SMN2 splice variant enhancement | HEK293 SMN2-luciferase splicing reporter, luminescence, 30-36 h | Potency, µM (titrated, usually from 46.1 µM), for the others: at the highest dose activity change, positive = activation, most hits filed as activators | actives 2.8% (n = 210,000) | AID 1458; note: % of control where 0% means no effect; nearly all actives have a fitted effect of over 55% in size
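HEK293 cells carry an SMN2 minigene-luciferase reporter in which exon 7 inclusion puts luciferase in frame. Cells were seeded at 2000 cells/well, attached for 10-12 hours, then exposed to compounds for 30-36 hours at 37C before ONE-Glo luminescence.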
NPC1 promoter act = activators of NPC1 promoter; Huh7 NPC1 promoter luciferase reporter, 24 h; Potency, µM (doses to about 9.22 µM), for the others: top-dose activation, most hits filed as activators; actives 2.4% (n = 320,000); AID 485313; note: % of control where 0% means no effect; nearly all actives have a fitted effect of over 60% in size
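Huh7 cells stably carrying NPC1 promoter–luciferase, plated in Opti-MEM with 10% FBS for 2 h, were exposed to compound in DMSO for 24 h at 37 °C; luciferase reagent was added for 10 min and luminescence read.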
ELG1 DNA repair = blocks ELG1-dependent DNA repair in HEK293T cells. HEK293T ELG1-luciferase reporter, luminescence, 16 h; DNA damage induced by 5-fluorouridine. Potency, µM (series often up to 46.1 µM), without a hit: at the highest dose activity change, negative = inhibition, hits mostly inhibitors. actives 2.3% (n = 330,000). AID 504467; note: % is set by controls: 0 for no effect and ±100 for the full control effect; nearly all actives have a fitted effect of over 55% in size
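Reporter activity after DNA damage by 5-fluorouridine is monitored. Compound-treated cells incubate 16 hr at 37 °C, then ONE-Glo is added for 30 min before luminescence reading.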
* marks the source's active call; other numbers are inactive results; ? = inconclusive; . = not tested or not shown; [ ] = remark or other dose. Only some compounds are listed: those with a hit (about 9.4% of all), similar ones and a draw of the others. Calls come from the whole dose curve; as a rule, active = well fitted curve in the direction sought with a large enough effect; inconclusive = small, poorly fitted or top-dose-only effect, or another doubt; inactive = no such curve, though single readings can be large; an effect the other way counts as inactive or inconclusive. Potency is the fitted concentration of half-maximal effect.

SMILES	FLuc counter	Rab9 prom act	ELG1 genotoxic	SMN2 splice enh	NPC1 promoter act	ELG1 DNA repair
O=c1cc(CSc2nc3ccccc3[nH]2)c2ccccc2[nH]1	-21%	26%	13%	-15%	0%	?
O=C(/C=C/c1ccc(OCCCF)cc1)Nc1ccnc(-c2cccnc2)n1	?	-1%	-5%	-36%	-2%	7.3µM*
CN(C)C(CNC(=O)CCCN1C(=O)c2cccc3cccc(c23)C1=O)c1ccccc1 (configuration not stated)	0%	-1%	-14%	.	1%	-9%
CCCc1nc2ccc(NC(=O)c3cccs3)cc2c(=O)n1Cc1ccc(Cl)cc1	4%	14%	-4%	?	-2%	16µM*
COc1c(Cl)cccc1-c1cn2ccc(C)cc2n1	0.67µM*	0.56µM*	?	.	1.3µM*	?
COc1ccc(-n2nc(C(=O)Nc3ccc(Br)cc3C)c3c4ccccc4n(C)c3c2=O)cc1	-1%	.	.	-1%	.	.
COc1ccc(F)cc1S(=O)(=O)NCC(c1ccco1)S(=O)(=O)c1cccs1 (configuration not stated)	-1%	.	.	.	.	.
CC(C)Oc1cccc(-c2cc(C(=O)NC(=S)N(C)c3ccccc3C(=O)O)c3ccccc3n2)c1	2.7µM*	-1%	3%	18%	1%	?
CC1=Nc2ccc(C)cc2/C1=C/c1c(N)n2c(S(=O)(=O)C(C)C)nsc2nc1=O	?	3%	-3%	20%	1%	4%
CNc1cc(CSc2ccc(Cl)cc2)nc(C)n1	17µM*	2.2µM*	18%	?	?	?
COc1ccc(N2CCN(C(=O)c3cnn(-c4ccc(OC)cc4)c3C3CCN(C(=O)OC(C)(C)C)CC3)CC2)cc1	-2%	.	.	.	.	.
NC(=O)c1cccnc1Nc1cccc([N+](=O)[O-])c1	15µM*	1.8µM*	?	.	4µM*	?
CCOC(=O)c1cc(-c2ccccc2)n(CCC(=O)NCCc2ccccc2)c1C	-2%	.	.	.	.	.
COC(=O)c1ccc(/C=N/n2cnnc2)cc1	-1%	8%	-1%	-9%	3%	9%
OCCN1CCN(c2nc(-c3ccccc3O)nc3ccccc23)CC1	-1%	-3%[1.84 µM]	-3%	.	-4%	?
Cc1ccc(-n2nc3ccc(NC(=O)c4oc5ccccc5c4C)cc3n2)cc1	1%	.	.	-2%	.	.
Cc1cc(NC(=O)CC#N)n(-c2nc3ccccc3[nH]2)n1	2%	0%	-4%	.	5%	12µM*
O=C(Cn1cnc2ccccc2c1=O)OCC(=O)c1ccc2c(c1)OCCO2	21µM*	-8%	0%	-5%	0%	14%
Clc1ccc(C2=NN=C3COc4ccccc4N3C2)cc1	-18%	-3%	-4%	-20%	-1%	-13%
Cc1cccc(C)c1OCc1nc2ccccc2[nH]1	?	0%	-1%	-2%	-6%	-15%
Cc1ccc2nc(C)cc(N/N=C/c3cccnc3)c2c1	0%	-4%	2%	.	0%	-16%
O=C(NNC(=O)c1cc(-c2cccnc2)nc2ccccc12)Nc1ccc(Cl)cc1	24µM*	26%	-8%	-3%	13%	?
Cc1ccc(N=c2c([N+](=O)[O-])nn(-c3ccc(Cl)cc3)n2O)cc1C	-10%	1.3µM*	-4%	4%	1.6µM*	10%
COc1ccc(C(=O)c2c(N)c(C(=O)Nc3cccc(OC)c3)c3ccccn23)cc1	1%	.	.	10%	.	.
COC(=O)c1ccc(COc2ccccc2/C=C/C(=O)c2ccc(OCC(=O)O)cc2)cc1	5.4µM*	3%	-5%	.	0%	-12%
